Source: PubChem BioAssay
The source made the active and inactive calls. Unless noted, the rule behind the calls is not given here.

Key:
[1] = system: XIP peptide (Xip251-270) binding; test: XIP fragment 251-270 binding compounds – biochemical, small-molecule microarray, fluorescence 635/667 nm, 0.1 µg/mL protein, primary screen (AID 1182); settings: fluorescent protein binding, 635 nm, higher = more signal, called active from +8 up or from −8 down
[2] = system: XIP peptide (Xip251-270); test: compounds binding XIP fragment 251-270 – biochemical, small-molecule microarray, fluorescence 635/667 nm, 0.5 µg/mL protein, primary screen (AID 1183); settings: fluorescence 635 nm, higher = more signal
[3] = blood-stage malaria parasite viability loss – strain 3D7, DAPI fluorescence, 100 nL, primary screen (AID 1184);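 note: parasites grown inside human red blood cells in medium with human serum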; settings: P. falciparum 3D7 growth, 3 d, higher = more signal
[4] = biological target: Homeobox protein Hox-A13 (Mus musculus) (UniProt Q62424); test: disruptors of Hoxa13 oligonucleotide interaction – biochemical, fluorescence polarization, labeled oligonucleotide, primary screen (AID 1185); settings: Hoxa13:DNA binding, 15 min, higher = more signal, called active from +8 up or from −8 down
[5] = blockers of DNA damage checkpoint Chk1 activation – imaging, HeLa, hydroxyurea, phospho-Chk1 antibody, percent positive cells, primary screen (AID 1186); settings: hydroxyurea-induced phospho-Chk1 immunofluorescence imaging, higher = more signal
[6] = blockers of DNA damage checkpoint Chk1 activation – imaging, HeLa, hydroxyurea, phospho-Chk1 nuclear intensity, primary screen (AID 1187); settings: hydroxyurea-induced phospho-Chk1 immunofluorescence imaging, higher = more signal

Sequence of Homeobox protein Hox-A13 (Mus musculus) (Q62424 whole entry, looked up): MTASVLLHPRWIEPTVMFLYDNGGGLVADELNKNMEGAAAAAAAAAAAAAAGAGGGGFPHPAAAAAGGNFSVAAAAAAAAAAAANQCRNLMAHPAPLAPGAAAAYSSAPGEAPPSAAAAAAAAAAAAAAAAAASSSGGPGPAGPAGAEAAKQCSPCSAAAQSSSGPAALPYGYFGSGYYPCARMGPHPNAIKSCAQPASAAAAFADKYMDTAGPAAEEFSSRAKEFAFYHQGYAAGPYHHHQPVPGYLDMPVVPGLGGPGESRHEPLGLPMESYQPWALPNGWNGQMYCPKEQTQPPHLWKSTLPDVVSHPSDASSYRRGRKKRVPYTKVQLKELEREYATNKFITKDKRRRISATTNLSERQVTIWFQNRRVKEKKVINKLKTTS

SMILES	composite z-score [1]	composite z-score [2]	z-score [3]	z-score [4]	z-score [5]	z-score [6]
C=CC[C@H](OC(=O)Nc1ccc(OC)cc1)c1ccc(O)c2ccccc12	-0.104 (inactive)	0.616	-1.36	-0.0657 (inactive)	0.936 (inactive)	0.821 (inactive)
C=C(COC)/C(=C/C[C@@H](OC(=O)c1ccncc1)c1ccc(CO)o1)c1cnc2ccccc2c1	0.86 (inactive)	0.726	-0.58	-5.9 (inactive)	0.496 (inactive)	0.671 (inactive)
CC1CC/C=C\[C@H]2OC34C=CCN(CCN5CCOCC5)C(=O)[C@H]3N(CCO)C(=O)[C@@H]4C2C(=O)O1 (some centres undefined)	0.467 (inactive)	0.829	0.055	-5.81 (inactive)	0.0898 (inactive)	0.139 (inactive)
COCCOC(=O)N1C(=O)[C@@]2(c3cc(C#Cc4ccc(OC)cc4)ccc31)[C@H](C(=O)NC[C@H](O)c1ccccc1)[C@H]1C(=O)O[C@H](c3ccccc3)[C@H](c3ccccc3)N1[C@@H]2c1ccc(O)cc1	1.42 (inactive)	0.775	-0.754	-1.78 (inactive)	-0.045 (inactive)	0.126 (inactive)
CC1CC/C=C\[C@H]2OC34C=CCN(C(C)C)C(=O)[C@H]3N(CCCCCO)C(=O)[C@@H]4C2C(=O)O1 (some centres undefined)	-0.572 (inactive)	-1.17	1.17	-3.89 (inactive)	0.453 (inactive)	0.532 (inactive)
COc1ccc(NN2C(C(O)c3ccccn3)C=CC3C(=O)N(C4CCCCC4)C(=O)C32)cc1 (centres undefined)	-0.136 (inactive)	0.913	-0.408	-4.39 (inactive)	-0.773 (inactive)	-0.488 (inactive)
CC(C)C(O)C1C=CC2C(=O)N(C)C(=O)C2N1Nc1ccccc1 (centres undefined)	0.292 (inactive)	0.655	0.771	-1.81 (inactive)	0.331 (inactive)	0.193 (inactive)
CC[C@H]1C2=C3C(CC[C@H]4C(OCc5ccc(F)cc5C(F)(F)F)OC[C@](C)([C@@H]34)N(C(=O)OC(C)(C)C)C2)C2COC(=O)OCC21 (some centres undefined)	3.17 (inactive)	0.393	-0.749	-3.54 (inactive)	1.23 (inactive)	0.722 (inactive)
CC(C)CCC[C@@H](C)[C@H]1CC[C@@]2(C)C3=C(CC[C@]12C)[C@@]1(C)CC[C@H](OC(=O)c2ccc(Br)cc2)C(C)(C)C1CC3 (some centres undefined)	-0.349 (inactive)	-0.198	0.665	-0.708 (inactive)	0.0833 (inactive)	0.377 (inactive)
Cc1c(NC(=O)/C(C#N)=C/C=C/c2ccc(N(C)C)cc2)c(=O)n(-c2ccccc2)n1C	1.41 (inactive)	0.7	-0.46	-13.8 (active)	0.348 (inactive)	0.996 (inactive)
COc1ccc([Si](C)(C)[C@H]2[C@H](CCn3cc([C@H](O)c4ccccc4)nn3)O[C@@]3(C(=O)N(Cc4cccc(N5C(=O)c6cccc7cccc5c67)c4)c4ccccc43)[C@@H]2C)cc1	0.75 (inactive)	0.141	-0.989	-2.01 (inactive)	0.169 (inactive)	-0.656 (inactive)
COCC(=C=CC[C@H](O)c1ccc(OCCO)cc1)C[C@H](O)COCc1ccccc1	-0.0114 (inactive)	0.698	-2.74	-5.25 (inactive)	-0.364 (inactive)	0.19 (inactive)
COCCCNC(=O)[C@@H]1c2ccccc2C(=O)N(Cc2ccccc2C(F)(F)F)[C@H]1c1ccc(CO)cc1	0.348 (inactive)	-0.149	0.226	-1.82 (inactive)	-0.477 (inactive)	-0.593 (inactive)
CN(C)CCCCNC(=O)[C@H]1C[C@H]2C(=O)N3CCC[C@H]3C(=O)N2[C@H]1c1ccc(O)cc1	-0.301 (inactive)	0.538	-1.25	-0.12 (inactive)	0.331 (inactive)	0.513 (inactive)
C=CCOC(=O)[C@@H]1[C@H]2C(=O)O[C@H](c3ccccc3)[C@H](c3ccccc3)N2[C@H](c2ccc(OCCOC(=O)[C@H]3C[C@H]4C(=O)N[C@@H](CCCCNC(C)=O)C(=O)N4[C@H]3c3cccc(OCCO)c3)cc2)[C@@]12C(=O)Nc1ccc(I)cc12	1.09 (inactive)	0.822	-1.64	1 (inactive)	-0.398 (inactive)	-0.929 (inactive)
COCCOC(=O)N1C(=O)[C@@]2(c3cc(C#Cc4ccc(OC)cc4)ccc31)[C@H](C(=O)N1CCN(c3ncccn3)CC1)[C@H]1C(=O)O[C@H](c3ccccc3)[C@H](c3ccccc3)N1[C@@H]2c1ccccc1OCCO	-0.148 (inactive)	0.561	-1.51	-0.114 (inactive)	-0.019 (inactive)	-0.0377 (inactive)
C[C@]1(C(=O)NCCN2CCOCC2)c2ccccc2C(=O)N(Cc2ccc(OC(F)(F)F)cc2)[C@H]1c1ccc(CO)cc1	-0.0513 (inactive)	0.466	-1.08	-4.78 (inactive)	-0.198 (inactive)	-0.0723 (inactive)
CC(C)C(=C=CC[C@@H](O)c1ccccc1OCCO)C[C@@H](O)COCc1ccccc1	0.493 (inactive)	0.401	-1.47	-4.7 (inactive)	-0.476 (inactive)	1.12 (inactive)
CCCN1C(=O)[C@]2(Cc3ccccc3)N=C(c3ccc(OCCCO)cc3)O[C@@H]2c2ccccc21	-0.116 (inactive)	0.594	-2.26	-4.81 (inactive)	-0.143 (inactive)	0.231 (inactive)
Cc1ccc(S[C@]2(C(=O)NC3CC3)CC(=O)N(Cc3ccccc3Cl)[C@@H]2c2ccc(CO)cc2I)cc1	0.98 (inactive)	0.824	0.287	-1.54 (inactive)	0.159 (inactive)	0.858 (inactive)
C=CCOC(=O)[C@H]1[C@@H]2C(=O)O[C@@H](c3ccccc3)[C@@H](c3ccccc3)N2[C@@H](c2ccc(OCCOC(=O)[C@H]3C[C@H]4C(=O)N[C@@H](Cc5ccccc5)C(=O)N4[C@H]3c3ccc(O)cc3)cc2)[C@]12C(=O)Nc1ccc(I)cc12	0.451 (inactive)	0.768	-1.62	1.21 (inactive)	-0.688 (inactive)	-0.476 (inactive)
C=CCOC(=O)[C@H]1[C@@H]2C(=O)O[C@@H](c3ccccc3)[C@@H](c3ccccc3)N2[C@@H](c2ccc(OCCOC(=O)[C@H]3C[C@H]4C(=O)N[C@@H](Cc5ccccc5)C(=O)N4[C@H]3c3cccc(OCCO)c3)cc2)[C@]12C(=O)Nc1ccc(I)cc12	0.893 (inactive)	0.464	-1.65	0.643 (inactive)	0.27 (inactive)	-0.0401 (inactive)
CC(=O)N1Cc2ccccc2C[C@]2(N=C(c3ccc(OCCCO)cc3)O[C@@H]2c2ccccc2)C1=O	1.84 (inactive)	0.836	-1.42	-4.24 (inactive)	-0.151 (inactive)	-0.0442 (inactive)
CC(C)(C)OC(=O)CC[C@@]1(C(=O)O)N=C(c2ccc(OCCCO)cc2)O[C@@H]1c1ccccc1CN=[N+]=[N-]	-0.168 (inactive)	0.963	0.664	-4.73 (inactive)	-0.0889 (inactive)	-0.0647 (inactive)
[N-]=[N+]=Nc1ccccc1C[C@]1(C(=O)NCc2ccccc2)N=C(c2ccc(OCCCO)cc2)O[C@H]1c1ccccc1	0.222 (inactive)	0.813	-2.07	-0.801 (inactive)	0.0726 (inactive)	0.176 (inactive)
C=CCNC(=O)[C@@H]1[C@H]2C(=O)O[C@H](c3ccccc3)[C@H](c3ccccc3)N2[C@H](c2ccccc2OCCO)[C@@]12C(=O)N(C(=O)OCCOC)c1ccc(C#CC3=CCCCC3)cc12	0.0103 (inactive)	0.769	-2.08	1.31 (inactive)	-0.136 (inactive)	-0.103 (inactive)
Cc1ccc(S[C@]2(C(=O)NCC(C)C)CC(=O)N(Cc3ccccc3Cl)[C@@H]2c2ccc(CO)cc2I)cc1	2.28 (inactive)	0.157	-0.548	-2.97 (inactive)	-0.346 (inactive)	-0.237 (inactive)
COC(=O)C[C@H]1O[C@]2(C(=O)N(C)c3ccccc32)[C@@H](C)[C@@H]1[Si](C)(C)c1ccc(C)cc1	0.611 (inactive)	0.336	-2.09	-5.95 (inactive)	0.0207 (inactive)	0.0333 (inactive)
COC1(C)CN(Cc2ccccc2Br)[C@H](/C=C/c2ccccc2)[C@H](Cc2ccccc2)O1 (some centres undefined)	-0.181 (inactive)	-0.13	0.502	0.471 (inactive)	-1.6 (inactive)	-2.34 (inactive)
